Active and inactive are the calls of the source. The calls were made as follows: active = hit-call score of the fitted dose curve at least 0.9, where 1 is the maximum; inactive = score below 0.9.
Experiments:
Details in all cases: mRNA level, 48 h; actives raise or lower the signal
[1] = read-out: Protein phosphatase 2A (PPP2R4), PTPA (gene 5524); assay: LTEA_HepaRG_PPP2R4: Life Technologies and Expression Analysis (LTEA) Assay for Protein phosphatase 2A (PPP2R4) using HepaRG (AID 2283522)
In short: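 Using HepaRG cultures maintained in 0.5% DMSO, chemicals are tested 48 h at up to 100 uM in duplicate. Induction or suppression of PPP2R4 mRNA, measured by qRT-PCR, is fitted bidirectionally against the vehicle baseline.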

[2] = read-out: Phosphatase and tensin (PTEN), PTEN (gene 5728); assay: LTEA_HepaRG_PTEN: Life Technologies and Expression Analysis (LTEA) Assay for Phosphatase and tensin (PTEN) using HepaRG (AID 2283523)
In short: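 HepaRG, 48 h exposure, 8-pt half-log series from 100 uM top, 0.5% DMSO vehicle, duplicates. Readout: Fluidigm qRT-PCR of PTEN transcript; housekeeping normalization (ACTB, GAPDH, POLR2A). Gain or loss fitted relative to DMSO baseline.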

[3] = read-out: solute carrier (SLC22A1), SLC22A1 (gene 6580); assay: LTEA_HepaRG_SLC22A1: Life Technologies and Expression Analysis (LTEA) Assay for solute carrier (SLC22A1) using HepaRG (AID 2283524);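 as to AC50: differentiated human HepaRG liver cells in serum-free induction medium; TaqMan qRT-PCR normalized to ACTB GAPDH and POLR2A housekeeping genes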
In short: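 qRT-PCR readout (TaqMan, Fluidigm arrays) of SLC22A1 transcript, normalized to three housekeeping genes; bidirectional curve fit relative to 0.5% DMSO vehicle. Differentiated human HepaRG cells, 48 h chemical exposure, top concentration 100 uM, half-log steps, eight points.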

[4] = read-out: NAD(P)H dehydrogenase [quinone] 1 (NQO1), NQO1 (gene 1728); assay: LTEA_HepaRG_NQO1: Life Technologies and Expression Analysis (LTEA) Assay for NAD(P)H dehydrogenase [quinone] 1 (NQO1) using HepaRG (AID 2283526)
In short: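 In this assay, gene expression is read by qRT-PCR after 48 h exposure of HepaRG cells to eight concentrations (max 100 uM, half-log) in 0.5% DMSO. Each chemical runs in duplicate, and activity is scored relative to vehicle.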

[5] = read-out: Nuclear factor erythroid 2-related factor 2 (Homo sapiens) (UniProt Q16236); assay: LTEA_HepaRG_NFE2L2: Life Technologies and Expression Analysis (LTEA) Assay for Nuclear factor erythroid 2-related factor 2 (NFE2L2) Transcription Factor using HepaRG (AID 2283527)
In short: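 HepaRG, 48 h dosing, 8-pt half-log series from 100 uM in 0.5% DMSO, duplicates. Read-out: NFE2L2 mRNA by qRT-PCR (ACTB/GAPDH/POLR2A normalization). Bidirectional curve fit vs DMSO baseline.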

[6] = read-out: succinate dehydrogenase complex iron sulfur subunit B (SDHB), SDHB (gene 6390); assay: LTEA_HepaRG_SDHB: Life Technologies and Expression Analysis (LTEA) Assay for succinate dehydrogenase complex iron sulfur subunit B (SDHB) using HepaRG (AID 2283528)
In short: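 HepaRG cells (~100,000/well, plated 48 h) exposed in duplicate for 48 h in serum-free induction medium to 8-point half-log series from 100 uM in 0.5% DMSO; mRNA by qRT-PCR normalised to ACTB, GAPDH, POLR2A; bidirectional fit versus DMSO.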

[7] = read-out: Signal transducer and activator of transcription 3 (Homo sapiens) (UniProt P40763); assay: LTEA_HepaRG_STAT3: Life Technologies and Expression Analysis (LTEA) Assay for Signal transducer and activator of transcription (STAT3) using HepaRG (AID 2283529)
In short: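 HepaRG, 48 h exposure, 8-pt half-log series (top 100 uM), 0.5% DMSO vehicle, duplicates. Readout: STAT3 transcript by Fluidigm qRT-PCR, housekeeping-normalized; bidirectional fit vs DMSO baseline.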

[8] = read-out: solute carrier (SLCO1B1), SLCO1B1 (gene 10599); assay: LTEA_HepaRG_SLCO1B1: Life Technologies and Expression Analysis (LTEA) Assay for solute carrier (SLCO1B1) using HepaRG (AID 2283530)
In short: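 HepaRG, serum-free induction medium, 48 h dosing, 8-pt half-log from 100 uM, 0.5% DMSO vehicle, duplicates. Readout: SLCO1B1 mRNA, qRT-PCR, ACTB/GAPDH/POLR2A normalization; up or down fit vs DMSO.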

[9] = read-out: sulfotransferase 2A1 (SULT2A1), SULT2A1 (gene 6822); assay: LTEA_HepaRG_SULT2A1: Life Technologies and Expression Analysis (LTEA) Assay for sulfotransferase 2A1 (SULT2A1) using HepaRG (AID 2283531)
In short: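 Transcript levels of SULT2A1, quantified by qRT-PCR and normalized to three housekeeping genes, serve as the readout. Human HepaRG cultures receive test chemicals for 48 h at up to 100 uM in half-log steps, with 0.5% DMSO vehicle.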

[10] = read-out: Pyruvate Dehydrogenase Kinase 4 (PDK4), PDK4 (gene 5166); assay: LTEA_HepaRG_PDK4: Life Technologies and Expression Analysis (LTEA) Assay for Pyruvate Dehydrogenase Kinase 4 (PDK4) using HepaRG (AID 2283525)
In short: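 HepaRG (human liver line), 48 h chemical exposure, 8-pt half-log CRC top 100 uM, 0.5% DMSO vehicle, duplicates. Readout: TaqMan qRT-PCR of PDK4 mRNA, housekeeping-normalized; gain/loss fit relative to DMSO baseline.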

Measured: AC50

Chain of Signal transducer and activator of transcription 3 (Homo sapiens) (P40763 whole entry, looked up): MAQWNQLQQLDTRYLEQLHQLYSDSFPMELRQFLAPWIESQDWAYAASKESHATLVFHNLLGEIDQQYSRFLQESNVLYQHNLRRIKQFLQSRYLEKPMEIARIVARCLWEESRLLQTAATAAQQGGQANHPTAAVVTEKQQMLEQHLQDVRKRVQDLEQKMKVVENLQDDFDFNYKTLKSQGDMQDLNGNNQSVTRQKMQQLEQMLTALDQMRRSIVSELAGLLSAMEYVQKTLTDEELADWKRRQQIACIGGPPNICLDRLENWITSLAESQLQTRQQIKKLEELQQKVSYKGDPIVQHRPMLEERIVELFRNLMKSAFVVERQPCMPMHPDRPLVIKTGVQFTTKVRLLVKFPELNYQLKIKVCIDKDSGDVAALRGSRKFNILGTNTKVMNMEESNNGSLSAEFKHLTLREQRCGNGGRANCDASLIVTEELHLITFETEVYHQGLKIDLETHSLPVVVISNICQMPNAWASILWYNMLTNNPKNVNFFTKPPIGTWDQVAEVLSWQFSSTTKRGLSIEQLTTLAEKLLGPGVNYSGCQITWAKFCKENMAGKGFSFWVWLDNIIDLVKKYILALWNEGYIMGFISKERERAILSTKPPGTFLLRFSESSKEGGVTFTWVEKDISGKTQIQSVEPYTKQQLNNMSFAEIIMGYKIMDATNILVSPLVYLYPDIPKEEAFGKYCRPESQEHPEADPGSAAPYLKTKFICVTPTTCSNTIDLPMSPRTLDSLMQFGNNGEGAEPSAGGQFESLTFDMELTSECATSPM
Chain of Nuclear factor erythroid 2-related factor 2 (Homo sapiens) (Q16236 whole entry, looked up): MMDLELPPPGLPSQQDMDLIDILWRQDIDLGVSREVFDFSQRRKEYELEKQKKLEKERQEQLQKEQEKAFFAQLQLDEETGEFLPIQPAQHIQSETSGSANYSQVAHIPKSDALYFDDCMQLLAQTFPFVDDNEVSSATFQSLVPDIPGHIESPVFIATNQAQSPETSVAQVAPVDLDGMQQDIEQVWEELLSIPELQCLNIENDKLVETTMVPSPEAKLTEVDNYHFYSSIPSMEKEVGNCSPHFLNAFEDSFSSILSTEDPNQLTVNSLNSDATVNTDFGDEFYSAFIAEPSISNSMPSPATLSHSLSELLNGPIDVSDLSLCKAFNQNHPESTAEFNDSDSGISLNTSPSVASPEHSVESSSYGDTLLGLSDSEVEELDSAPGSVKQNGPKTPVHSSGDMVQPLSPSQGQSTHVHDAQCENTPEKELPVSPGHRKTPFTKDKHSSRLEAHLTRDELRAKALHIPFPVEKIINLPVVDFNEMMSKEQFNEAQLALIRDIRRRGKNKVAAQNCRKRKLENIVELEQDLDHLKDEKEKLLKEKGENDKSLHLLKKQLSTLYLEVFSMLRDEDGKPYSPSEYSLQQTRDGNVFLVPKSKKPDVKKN

CNC(=O)Oc1cccc2c1OC(C)(C)C2
not listed: [10]
inactive: all other assays above

OCCCl
not listed: [5]
inactive: all other assays above

Nc1cc(Cl)cc(C(=O)O)c1Cl
not listed: [10]
inactive: all other assays above

CCCCCCCCn1sccc1=O
active: [3] 78.4 µM | [8] 84.1 µM
not listed: [10]
inactive: all other assays above

COP(=S)(OC)SCN1C(=O)c2ccccc2C1=O
not listed: [5]
inactive: all other assays above

[O-][Cl+]O
not listed: [10]
inactive: all other assays above

Nc1ccc(Cl)cc1N
inactive: [10] | [7]
active: [1] 26.3 µM | [2] 32.6 µM | [3] 18.9 µM | [4] 78 µM | [6] 21.6 µM | [8] 20.9 µM | [9] 35.4 µM

CC(C)(C)OOC(=O)c1ccccc1
not listed: [5]
inactive: all other assays above

Cc1ccc(N)cc1
not listed: [5]
inactive: all other assays above

C[C@]12C=CC3=C4CCC(=O)C=C4CC[C@H]3[C@@H]1CC[C@@H]2O
active: [3] 41 µM | [8] 9.92 µM | [9] 81.8 µM
not listed: [10]
inactive: all other assays above

CCCSC(=O)N(CCC)CCC
not listed: [5]
inactive: all other assays above

Clc1ccc(C(c2ccc(Cl)cc2)C(Cl)Cl)cc1
active: [3] 78.2 µM
not listed: [5] | [10]
inactive: all other assays above

CCCCCCCCOC(=O)c1ccc(C(=O)OCCCCCCCC)c(C(=O)OCCCCCCCC)c1
not listed: [8] | [10]
inactive: all other assays above

OCCOCCO
not listed: [5] | [10]
inactive: all other assays above

CCOC(=O)[C@]1(c2ccccc2)Oc2ccccc2[C@@H]1N
active: [3] 84.2 µM | [8] 90.6 µM | [9] 93.2 µM
not listed: [5] | [10]
inactive: all other assays above

C=CCc1ccc2c(c1)OCO2
not listed: [5] | [10]
inactive: all other assays above

[As]#[In]
not listed: [5] | [10]
inactive: all other assays above

c1ccc2c(c1)-c1cccc3cccc-2c13
not listed: [5] | [10]
inactive: all other assays above

Cc1cccc(N)c1N
active: [3] 47.4 µM | [7] 9.92 µM | [8] 50 µM
not listed: [5] | [10]
inactive: all other assays above

Nc1ccc(Cc2ccc(N)cc2)cc1
not listed: [5] | [10]
inactive: all other assays above

Cc1ccc([N+](=O)[O-])cc1
not listed: [5] | [10]
inactive: all other assays above

O=[N+]([O-])C(Br)(CO)CO
not listed: [10]
inactive: all other assays above

Cc1cc(N=Nc2ccccc2C)ccc1N
inactive: [4] | [6] | [7]
active: [1] 2.35 µM | [2] 4.12 µM | [3] 4.83 µM | [8] 3.57 µM | [9] 12.8 µM

CC(O)CCO (configuration not stated)
not listed: [5] | [10]
inactive: all other assays above

CN(C)C(=O)Nc1ccc(Cl)cc1
not listed: [10]
inactive: all other assays above

CS(=O)(=O)NC(=O)c1cc(Oc2ccc(C(F)(F)F)cc2Cl)ccc1[N+](=O)[O-]
not listed: [5] | [10]
inactive: all other assays above

Oc1ccccc1Cl
not listed: [5] | [10]
inactive: all other assays above

Nc1ccc([N+](=O)[O-])cc1
not listed: [5] | [10]
inactive: all other assays above

ClC1=C(Cl)C2(Cl)C3C(Cl)C=CC3C1(Cl)C2(Cl)Cl (configuration not stated)
not listed: [5] | [10]
inactive: all other assays above

CCCCCCCCCCCCCN1CC(C)OC(C)C1 (configuration not stated)
not listed: [5] | [10]
inactive: all other assays above

Clc1ccccc1Cl
not listed: [5] | [10]
inactive: all other assays above

CN(C)c1ccccc1
not listed: [5] | [10]
inactive: all other assays above

CCNS(=O)(=O)C(F)(F)C(F)(F)C(F)(F)C(F)(F)C(F)(F)C(F)(F)C(F)(F)C(F)(F)F
active: [3] 40.5 µM | [8] 48.2 µM
not listed: [5] | [10]
inactive: all other assays above

CCC12COCN1COC2
not listed: [5] | [10]
inactive: all other assays above

c1ccc(N=Nc2ccccc2)cc1
not listed: [7] | [10]
inactive: all other assays above

COC(=O)c1ccccc1N
not listed: [5] | [10]
inactive: all other assays above

O=C(Oc1ccc(Br)cc1)N1CCN2CCC1CC2
not listed: [5] | [10]
inactive: all other assays above

CC(C)(C)C(O)(CCc1ccc(Cl)cc1)Cn1cncn1 (configuration not stated)
active: [1] 50 µM | [3] 73.2 µM | [5] 50 µM | [9] 80.2 µM
not listed: [10]
inactive: all other assays above

O=Cc1ccco1
not listed: [10]
inactive: all other assays above
